Screening data (PubChem)
GLD-1 TGE inh = GLD-1/TGE RNA complex disruptors, primary screen, biochemical, fluorescence polarization | inhibition, % at 5.96 µM | purified GLD-1 + fluorescein TGE RNA | AID 2280, 2010 | Female germline-specific tumor suppressor gld-1 (Caenorhabditis elegans), Q17339 | actives 0.44% (n = 320,000);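 active = percent inhibition above a per-plate cutoff, the plate mean of test compounds plus 3 SD, cut at about 30% in these data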;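 also: 0% = DMSO wells with GLD-1 and probe and 100% = wells lacking GLD-1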
EBV gp42 inh = Epstein-Barr virus gp42 inhibitors, primary screen, biochemical, uHTS, fluorescence polarization. Glycoprotein 42 (Epstein-Barr virus (strain AG876)), Q1HVG2. Fluorescence polarization binding assay, mP read-out. inhibition, % (tested at 21.74 µM). actives 0.42% (n = 220,000). AID 1085, 2008; in the data active = inhibition above about 50%
MCL1-BIM inh = inhibitors of MCL1 binding to BIM-BH3, primary screen, biochemical, fluorescence polarization | Induced myeloid leukemia cell differentiation protein Mcl-1 (Homo sapiens), Q07820 | GST-MCL1 / FITC-Bim-BH3 fluorescence polarization | inhibition, % at 10.9 µM | AID 2057, 2009 | actives 0.68% (n = 320,000);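 active = inhibition above the mean inhibition of all tested compounds plus 3 SD, set per campaign, cut at about 40% in these data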;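 also: 0% = DMSO wells and 100% = unlabeled Bim-BH3 peptide control; higher means more loss of mP so more displacement of Bim peptide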
BCLXL inh = inhibitors of human Bcl-xL, primary screen, biochemical, fluorescence polarization, HTS; inhibition, % at 10.9 µM; Bcl-2-like protein 1 (Homo sapiens), Q07817; GST-Bcl-xL / FITC-Bim BH3 peptide fluorescence polarization; AID 2129, 2009; actives 0.7% (n = 320,000);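 active = inhibition above the mean of all tested compounds plus 3 SD, cutoff set per campaign, cut at about 30% in these data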;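 also: 0% = DMSO wells and 100% = unlabeled Bim-BH3 peptide competitor; inhibitors lower millipolarization by displacing the labeled peptide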
MEX-5 binding = MEX-5 zinc finger RNA-binding disruptors – biochemical, C. elegans, fluorescence polarization, MLPCN library, primary screen; AID 1832, 2009; Zinc finger protein mex-5 (Caenorhabditis elegans), Q9XUB2; actives 0.38% (n = 300,000); activity score (negative = inhibition of binding), % at 10 µM; MEX-5/FITC-TCR2 RNA binding; stronger effect = lower value;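 active = inhibition past about -25% in most replicates, and total fluorescence under double the plate's negative control median, limit read from the data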;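 also: 0% = DMSO and -100% = 5 µM competing unlabeled TCR2 RNA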
Target sequence (Q9XUB2 whole entry, looked up): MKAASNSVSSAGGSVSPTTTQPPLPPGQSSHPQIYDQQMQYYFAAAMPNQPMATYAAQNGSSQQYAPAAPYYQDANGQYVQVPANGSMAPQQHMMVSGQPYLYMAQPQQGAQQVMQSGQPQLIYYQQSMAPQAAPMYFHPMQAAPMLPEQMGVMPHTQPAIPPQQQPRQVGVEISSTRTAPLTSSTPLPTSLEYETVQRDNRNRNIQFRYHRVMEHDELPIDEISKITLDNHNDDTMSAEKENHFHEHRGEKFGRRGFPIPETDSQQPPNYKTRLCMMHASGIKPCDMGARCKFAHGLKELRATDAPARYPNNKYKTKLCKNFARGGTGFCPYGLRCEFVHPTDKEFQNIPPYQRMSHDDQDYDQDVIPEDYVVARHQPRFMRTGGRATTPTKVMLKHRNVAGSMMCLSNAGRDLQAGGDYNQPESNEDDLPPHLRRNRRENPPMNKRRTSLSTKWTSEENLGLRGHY
eLon inh = inhibitors of E. coli Lon protease, primary screen, biochemical, fluorescence polarization | purified E. coli Lon protease | actives 0.42% (n = 360,000) | inhibition, % at 7.94 µM | AID 602123, 2011 | P0A9M0; in the data active = inhibition above about 13%, passing the limit was not always enough;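 also: 0% = enzyme with probe and DMSO and 100% = no enzyme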
An asterisk follows results filed as active. In the library only some 1.5% were active in any assay of this set; here they are far more common.

Cc1ccccc1C(=O)Nc1nnc(CC(=O)N/N=C/c2ccco2)s1 was read as GLD-1 TGE inh 1, EBV gp42 inh -4, MCL1-BIM inh 9, BCLXL inh 2, MEX-5 binding -2 and eLon inh -1.
Screening CCN(CC)c1ccc(/C=C(\C#N)C(=O)NCc2ccco2)cc1 returned GLD-1 TGE inh -83, EBV gp42 inh -97, MCL1-BIM inh -30 and BCLXL inh -19.
Screening Oc1ccc(-c2cn3ccccc3n2)cc1O returned GLD-1 TGE inh 10, MCL1-BIM inh 30, BCLXL inh 21, MEX-5 binding -28* and eLon inh 3.
For Cc1onc(-c2c(F)cccc2Cl)c1C(=O)NCCO the results were GLD-1 TGE inh 1, EBV gp42 inh -9, MCL1-BIM inh 1, BCLXL inh 4, MEX-5 binding -1 and eLon inh -4.
`COCCn1cnnc1SCC(=O)Nc1sc2c(c1C#N)CCC2` gave GLD-1 TGE inh -5, MCL1-BIM inh 16, BCLXL inh 2 and eLon inh -21.
For CNC(=O)/C(C#N)=C/c1ccc(-c2ccc(Cl)cc2)o1 the results were GLD-1 TGE inh 3, EBV gp42 inh 9, MCL1-BIM inh -2, BCLXL inh 6, MEX-5 binding -34* and eLon inh -2.
Screening CC(=O)c1c(C)[nH]c(C(=O)COC(=O)CCNS(=O)(=O)c2ccc(C)c(C)c2)c1C returned GLD-1 TGE inh 7 and eLon inh 14.
`O=C(O)COn1c(-c2ccccc2)nc2ccc([N+](=O)[O-])cc21` gave GLD-1 TGE inh 10, EBV gp42 inh 73*, MCL1-BIM inh 35, BCLXL inh 17, MEX-5 binding -1 and eLon inh 1.
Screening CN(C)c1ccc(/C=C/c2cc[n+](C)cc2)cc1 returned GLD-1 TGE inh 95*, EBV gp42 inh -91, MCL1-BIM inh -5, BCLXL inh 9, MEX-5 binding 27 and eLon inh -84.
For CCCCC[C@H](C)N1C[C@@H](COCc2ccccc2)Oc2cc(N3CCC[C@H]3COC)ccc2S1(=O)=O the results were eLon inh 8.
`O=C(NC1CCCCNC1=O)c1ccco1` (stereo not given) gave GLD-1 TGE inh -1, MCL1-BIM inh 5, BCLXL inh 4, MEX-5 binding 3 and eLon inh -7.
Screening COc1ccc(/C=C2\SC(=S)N(CCC(=O)NC3CCCC3)C2=O)cc1OC returned GLD-1 TGE inh 6, MCL1-BIM inh -1, BCLXL inh 2, MEX-5 binding -27* and eLon inh -2.
For C[n+]1cccc(C2C(C#N)=C(N)Oc3c2ccc2ccccc32)c1 (stereo not given) the results were GLD-1 TGE inh 5, EBV gp42 inh 15, MCL1-BIM inh 30, BCLXL inh 39*, MEX-5 binding -9 and eLon inh 8.
For O=S(=O)(Nc1ccc2c(c1)OCCO2)c1cccc2cccnc12 the results were GLD-1 TGE inh 3, EBV gp42 inh 99*, MCL1-BIM inh -1, BCLXL inh 6, MEX-5 binding -3 and eLon inh 12.
Screening Cc1ccc(/C=C2\CCC3=C2OC(N)=C(C#N)C3c2ccc(C)cc2)cc1 (stereo not given) returned GLD-1 TGE inh -69, EBV gp42 inh 58*, MCL1-BIM inh -53, BCLXL inh -23, MEX-5 binding -7 and eLon inh -353.
